Data published in PubChem BioAssay AID720566 (Broad Institute, 2013).
Measured potencies and affinities stand elsewhere.

The compounds below were run against Protein disulfide-isomerase A6 (Homo sapiens) (UniProt Q15084) (assay: inhibitors of ERp5-mediated insulin aggregation, dose response, biochemical, turbidity, absorbance 650 nm, cherry-picked samples (AID 720566;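 note: negative values mean less insulin aggregation so ERp5 inhibition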)). Settings: Recombinant ERp5 insulin aggregation; series mostly up to 35 µM; activity change, negative = inhibition: at the top concentration;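 active = in all runs, an absorbance decrease of 25% or more of the average positive control decrease; inconclusive = runs conflict, with both active and inactive results; inactive = all runs inactive, opposite-direction effects included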.
Chain of Protein disulfide-isomerase A6 (Homo sapiens) (Q15084 whole entry, looked up): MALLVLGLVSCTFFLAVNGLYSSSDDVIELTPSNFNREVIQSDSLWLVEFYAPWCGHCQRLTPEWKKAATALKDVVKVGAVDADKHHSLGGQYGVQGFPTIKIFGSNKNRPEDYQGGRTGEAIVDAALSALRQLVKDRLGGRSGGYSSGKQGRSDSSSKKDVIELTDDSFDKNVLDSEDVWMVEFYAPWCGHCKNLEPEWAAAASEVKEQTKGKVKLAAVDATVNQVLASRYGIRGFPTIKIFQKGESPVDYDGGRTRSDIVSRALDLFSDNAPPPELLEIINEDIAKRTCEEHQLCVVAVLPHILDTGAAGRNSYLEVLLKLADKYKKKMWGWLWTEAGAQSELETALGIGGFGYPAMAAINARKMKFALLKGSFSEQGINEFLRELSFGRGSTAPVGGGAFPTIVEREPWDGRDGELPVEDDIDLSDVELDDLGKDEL

Activity change, negative = inhibition, inactive:
C/C=C/c1ccc2c(c1)O[C@@H](CN(C)S(C)(=O)=O)[C@H](C)CN([C@@H](C)CO)S2(=O)=O 2.99%
COCC#Cc1cnc2c(c1)C(=O)N([C@H](C)CO)C[C@@H](C)[C@H](CN(C)C(=O)NC1CCCC1)O2 -13%
Cc1ccc2nc(-c3cccc(Br)c3)c(Cc3cccc(Cl)c3)n2c1 -4.19%
CC(C)NC(=O)N(C)C[C@@H]1Oc2ncc(-c3cc4ccccc4o3)cc2C(=O)N([C@H](C)CO)C[C@@H]1C 4.66%
CCCNC(=O)C[C@@H]1C[C@@H]2c3cc(NS(C)(=O)=O)ccc3O[C@@H]2[C@H](CO)O1 1.83%
CC(=O)Nc1ccc2c(c1)C(=O)N(C)[C@H]1CC[C@@H](CC(=O)NCC3CC3)O[C@H]1CO2 -4.92%
CN(CC(=O)Nc1ccc(F)c(F)c1F)C(=O)c1cc(-c2ccncc2)nc2ccccc12 5.55%
CO[C@H]1CN(C)C(=O)c2cc(NC(=O)CC(F)(F)F)ccc2OC[C@H](C)N(C(=O)C2CC2)C[C@@H]1C 2.98% [at 30 µM]
COc1ccccc1NS(=O)(=O)c1ccc(C(=O)N2CCN(c3ccccn3)CC2)cc1 -5.32%
COc1ccc(NC(=O)CSc2nnc(NC(=O)C3CC3)s2)cc1OC -1.02%
C[C@@H]1CCCCO[C@@H](CN(C)Cc2ccc(C(=O)Nc3ccccc3N)cc2)[C@@H](C)CN([C@H](C)CO)C(=O)c2cc(NS(=O)(=O)c3cccs3)ccc2O1 10.1%
C[C@@H]1CN([C@@H](C)CO)C(=O)Cc2cc(NC(=O)Nc3ccc(C(F)(F)F)cc3)ccc2O[C@@H]1CN(C)Cc1ccc(Cl)c(Cl)c1 6.89%
C[C@@H]1CN([C@H](C)CO)C(=O)c2cccc(NC(=O)Nc3cccc4ccccc34)c2O[C@@H]1CN(C)C(=O)Nc1ccc(C(F)(F)F)cc1 -7.04%
O=C(Nc1ccncc1)C1CCN(S(=O)(=O)c2cccc(C(F)(F)F)c2)CC1 -7.36%
COc1ccc2c3c([nH]c2c1)[C@H](CO)N(Cc1ccccc1Cl)CC31CN(C(=O)C2CC2)C1 9.35%
COc1ccc2c3c(n(C)c2c1)[C@H](CO)N(S(C)(=O)=O)CC31CCN(CC2CCCC2)CC1 2.99%
CCC(=O)Nc1ccc2c(c1)C(=O)N(C)[C@H]1CC[C@H](CC(=O)NCC3CC3)O[C@H]1CO2 -1.49%
CN(C)C(=O)C[C@H]1C[C@H]2c3cc(NS(C)(=O)=O)ccc3O[C@H]2[C@@H](CO)O1 2.6%
COCC(=O)N(C)C[C@H]1Oc2cc(C#CC(C)(C)O)ccc2S(=O)(=O)N([C@H](C)CO)C[C@H]1C 2.98%
O=C(C[C@@H]1C[C@H]2c3cc(NC(=O)CC4CC4)ccc3O[C@H]2[C@@H](CO)O1)NCc1ccc(-c2ccccc2)cc1 4.66%
Cc1noc(C)c1NC(=O)N(C)C[C@H]1Oc2c(NS(=O)(=O)c3ccc(Cl)cc3)cccc2C(=O)N([C@@H](C)CO)C[C@@H]1C -1.25% [at 30 µM]
C[C@@H]1CN([C@@H](C)CO)C(=O)Cc2cc(NS(=O)(=O)c3cccs3)ccc2O[C@H]1CN(C)C(=O)Nc1ccc(C(F)(F)F)cc1 6.89%
CCCC(=O)N1CC2(C1)CN(C(=O)C1CCCCC1)[C@H](CO)c1[nH]c3cc(OC)ccc3c12 3.38%
Cc1ccc(S(=O)(=O)C=CS(=O)(=O)c2ccc(C)cc2)cc1 -25.3%
COC(=O)C[C@H]1C[C@@H]2c3cc(NC(=O)Cc4ccncc4)ccc3O[C@@H]2[C@@H](CO)O1 2.05%
CCCNC(=O)[C@H]1[C@H](CO)[C@H]2Cn3c(ccc(/C=C/c4ccccc4)c3=O)[C@@H]1N2C(C)=O 5.69%
C[C@H]1CN([C@@H](C)CO)C(=O)Cc2cc(NC(=O)c3ccncc3)ccc2O[C@H]1CN(C)S(=O)(=O)c1cn(C)cn1 2.8%
Cc1ccc(S(=O)(=O)N(CC(O)CN2CCOCC2)c2cccc([N+](=O)[O-])c2)cc1 (stereo not drawn) -10.8%
C[C@@H]1CN([C@H](C)CO)C(=O)Cc2cc(NC(=O)Nc3cccc4ccccc34)ccc2O[C@@H]1CN(C)Cc1ccc(C(F)(F)F)cc1 5.59%
CN(C)C(=O)C[C@@H]1C[C@@H]2c3cc(NS(C)(=O)=O)ccc3O[C@@H]2[C@H](CO)O1 0.745%
CN(CC(=O)Nc1ccc(F)cc1)CC(=O)NC1CCCCC1 9.17%
O=C(C[C@H]1C[C@@H]2c3cc(NC(=O)NC4CCCC4)ccc3O[C@@H]2[C@@H](CO)O1)NCc1ccc(Cl)cc1 -3.35%
O=C(C[C@H]1C[C@@H]2c3cc(NC(=O)CC4CC4)ccc3O[C@@H]2[C@@H](CO)O1)NCc1ccc(-c2ccccc2)cc1 -3.76%
